Reference: PubChem BioAssay AID1159580 (chemical genetic matrix, 2015)
Values joined by “and” are separate entries in the source; they are usually repeats but may differ in a detail not shown here. Equal entries are not always repeated. Screen size: about 5,500 compounds; about 2,000 (36%) were called active. Another 18% or so got no clear call; they are omitted. Cut-off read from the data, not from the text of the source: active = normalized growth mostly below about 0.91 (no sharp cut-off); inconclusive = no clear call, values can overlap the other calls; inactive = mostly above about 0.92. The list shows a part of the results.

Test: chemical genetic growth profiling, strain panel (AID 1159580);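 note: tested at 20 µM; growth read once vehicle control cultures reached saturation at 30 °C; 1 = growth at the plate median or of vehicle wells; lower values mean less growth of the strain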
Details: S. cerevisiae deletion strains, growth OD

Measured: normalized growth

NC(=O)CN1CCCC1=O
inactive: locus YAL013W, strain DEP1, stronger effect = lower value 1.01 and 1 | locus YAL021C, strain ccr4, stronger effect = lower value 0.982 | locus YAL026C, strain drs2, stronger effect = lower value 0.988 | locus YAL030W, strain snc1, stronger effect = lower value 0.992 | locus YAL040C, strain CLN3, stronger effect = lower value 0.986 | locus YBL061C, strain skt5, stronger effect = lower value 0.985 | locus YBR009C, strain hhf1, stronger effect = lower value 1 | locus YBR021W, strain FUR4, stronger effect = lower value 1.02 | locus YBR023C, strain chs3, stronger effect = lower value 0.991 | locus YBR171W, strain sec66, stronger effect = lower value 0.982 | locus YBR229C, strain ROT2, stronger effect = lower value 1.01 | locus YBR231C, strain swc5, stronger effect = lower value 1 | locus YBR279W, strain paf1, stronger effect = lower value 0.99 | locus YCL011C, strain gbp2, stronger effect = lower value 0.999 | locus YCL016C, strain dcc1, stronger effect = lower value 0.986 | locus YCL029C, strain bik1, stronger effect = lower value 1.02 | locus YCL061C, strain MRC1 (second series), stronger effect = lower value 1 | locus YCL061C, strain MRC1, stronger effect = lower value 0.981 | locus YCL069W, strain vba3, stronger effect = lower value 0.996 | locus YCR088W, strain abp1, stronger effect = lower value 0.978 | locus YDL005C, strain med2, stronger effect = lower value 0.996 | locus YDL035C, strain GPR1, stronger effect = lower value 1.02 | locus YDL040C, strain nat1, stronger effect = lower value 0.993 | locus YDL074C, strain BRE1, stronger effect = lower value 0.985 | locus YDL101C, strain DUN1, stronger effect = lower value 0.999 | locus YDL134C, strain PPH21, stronger effect = lower value 1.02 | locus YDL185W, strain tfp1, stronger effect = lower value 1.01 | locus YDL192W, strain arf1, stronger effect = lower value 1.01 | locus YDR001C, strain nth1, stronger effect = lower value 0.993 | locus YDR069C, strain doa4, stronger effect = lower value 1 | locus YDR101C, strain arx1, stronger effect = lower value 0.991 | locus YDR137W, strain rgp1, stronger effect = lower value 0.98 | locus YDR159W, strain sac3, stronger effect = lower value 1.01 | locus YDR162C, strain NBP2, stronger effect = lower value 1.01 | locus YDR195W, strain ref2 0.976 | locus YDR297W, strain sur2, stronger effect = lower value 0.989 | locus YDR318W, strain mcm21, stronger effect = lower value 1.01 | locus YDR334W, strain swr1, stronger effect = lower value 0.979 | locus YDR335W, strain msn5, stronger effect = lower value 0.989 | locus YDR363W, strain ESC2, stronger effect = lower value 0.983 | locus YDR388W, stronger effect = lower value 1.01 | locus YDR392W, strain spt3, stronger effect = lower value 0.916 | locus YDR502C, strain sam2, stronger effect = lower value 1.01 | locus YEL003W, strain gim4, stronger effect = lower value 0.999 | locus YEL037C, strain rad23, stronger effect = lower value 0.986 | locus YEL061C, strain CIN8 (second series), stronger effect = lower value 0.984 | locus YEL061C, strain CIN8, stronger effect = lower value 1.01 | locus YER002W, strain NOP16, stronger effect = lower value 1 | locus YER015W, strain faa2, stronger effect = lower value 1.01 | locus YER016W, strain bim1, stronger effect = lower value 0.996 | locus YER110C, stronger effect = lower value 1.02 | locus YER111C, strain swi4, stronger effect = lower value 0.988 | locus YER155C, strain BEM2 (second series), stronger effect = lower value 0.975 | locus YER155C, strain BEM2, stronger effect = lower value 1.01 | locus YER167W, strain BCK2, stronger effect = lower value 1.01 | locus YFR010W, strain ubp6, stronger effect = lower value 0.972 | locus YGL078C, strain dbp3, stronger effect = lower value 1.02 | locus YGL086W, strain mad1, stronger effect = lower value 1 | locus YGL167C, strain pmr1, stronger effect = lower value 0.986 | locus YGL173C, strain kem1, stronger effect = lower value 0.998 | locus YGL227W, strain vid30, stronger effect = lower value 0.998 | locus YGL240W, strain doc1, stronger effect = lower value 0.993 | locus YGL248W, strain PDE1, stronger effect = lower value 0.994 | locus YGL253W, strain hxk2, stronger effect = lower value 1 | locus YGR078C, strain PAC10, stronger effect = lower value 0.991 | locus YGR135W, strain pre9, stronger effect = lower value 1.02 | locus YGR252W, strain gcn5, stronger effect = lower value 0.997 | locus YHR013C, strain ard1, stronger effect = lower value 0.963 | locus YHR027C, strain rpn1, stronger effect = lower value 0.988 | locus YHR030C, strain SLT2, stronger effect = lower value 1 and 0.994 | locus YHR079C, strain IRE1 (second series), stronger effect = lower value 1.01 | locus YHR079C, strain IRE1, stronger effect = lower value 0.995 | locus YHR094C, strain hxt1, stronger effect = lower value 1.01 | locus YHR129C, strain ARP1, stronger effect = lower value 1.01 | locus YHR142W, strain chs7, stronger effect = lower value 0.971 | locus YHR200W, strain rpn10, stronger effect = lower value 1.01 | locus YIL066C, strain RNR3, stronger effect = lower value 1.01 | locus YIL073C, strain SPO22, stronger effect = lower value 1.08 | locus YIL125W, strain kgd1, stronger effect = lower value 1.01 | locus YIR030C, strain dcg1, stronger effect = lower value 1.01 | locus YJL092W, strain hpr5, stronger effect = lower value 0.989 | locus YJL095W, strain BCK1 (second series), stronger effect = lower value 0.995 | locus YJL095W, strain BCK1, stronger effect = lower value 0.992 and 0.977 | locus YJL115W, strain asf1, stronger effect = lower value 0.985 | locus YJL129C, strain trk1, stronger effect = lower value 0.998 | locus YJL134W, strain LCB3, stronger effect = lower value 0.997 | locus YJL154C, strain vps35, stronger effect = lower value 0.987 | locus YJL164C, strain tpk1, stronger effect = lower value 0.998 | locus YJL166W, strain qcr8, stronger effect = lower value 0.968 | locus YJL168C, strain set2, stronger effect = lower value 1 | locus YJL187C, strain SWE1 (second series), stronger effect = lower value 1 | locus YJL187C, strain SWE1, stronger effect = lower value 0.982 | locus YJR043C, strain POL32, stronger effect = lower value 1.01 | locus YJR066W, strain TOR1, stronger effect = lower value 0.951 | locus YJR075W, strain HOC1, stronger effect = lower value 1 and 0.993
